# Data as given in PubChem BioAssay.
# Calls of active or inactive are those of the source.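 How the source made its calls, unless noted: active means at least 20% inhibition of 6-phosphogluconate dehydrogenase activity; inactive means the rest.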
# Assays:
# [1] = hESC survival regulators, cell-based (AID 493140; call rule not given here;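 further: cells exposed to compounds for four days before counting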); conditions: human embryonic stem cell survival screen; stronger effect = higher value
# [2] = liver-stage malaria parasite growth inhibition, primary screen, cell-based, HepG2, luciferase luminescence, HepG2 viability (AID 624349; in the data active means parasite load remaining mostly below about 12%, no sharp cut-off; inactive means mostly above about 10%;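 further: 100% = mean of DMSO negative control wells on the same plate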); conditions: P. berghei liver stage in HepG2, luciferase luminescence, concentration not given here; parasite load remaining: stronger effect = lower value; viability: measured here: HepG2 viability without parasites
# [3] = stimulators of nuclear beta-catenin in C2C12, primary screen, imaging, WNT3A-conditioned medium, mouse C2C12, NPC library (AID 1117326; in the data active means nuclear beta-catenin stimulation mostly above about 4.2%, no sharp cut-off; inactive means mostly below about 10%; further: reference of the scale not given here); conditions: stronger effect = higher value
# [4] = stimulators of insulin release from INS-1E, primary screen, cell-based, 5 mM glucose, NPC library (AID 1117329;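 active means compound raises insulin release from rat beta cells at 5 mM glucose, no numeric limit stated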; further: reference of the scale not given here); conditions: rat INS-1E insulin secretion, at 10 µM, stronger effect = higher value
# [5] = growth inhibition of GSK3B-pretreated HCT116 cells – cell-based, CellTiter-Glo, 0.2 to 20 µM (AID 1117336;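 active means compounds lowering colon cancer cell viability after pretreatment blocking the GSK3B kinase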); conditions: HCT116 viability after GSK3B inhibitor, at 20 µM, stronger effect = higher value
# [6] = inhibition of endothelial tube formation, primary screen, imaging, VEGF stimulated, CD31 staining, tube area, NPC library (AID 1117340;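 active means compound that reduces growth-factor-driven endothelial tube area in a mixed cell culture, no cutoff stated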); conditions: VEGF-stimulated ADSC/ECFC co-culture, at 10 µM, stronger effect = higher value
# [7] = glucagon-like peptide 1 release enhancers, primary assay, NCI-H716 cell line, NPC library (AID 1117341;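 active means compound raises GLP1 secretion from the human gut endocrine cells, with no numeric limit stated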; further: reference of the scale not given here); conditions: NCI-H716 cells, at 10 µM, stronger effect = higher value
# [8] = HCT116 colon cancer cell growth inhibition, primary screen, CellTiter-Glo luminescence, NPC library (AID 1117342;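 active means compounds that lower survival of HCT116 colon cancer cells in the luminescence readout, no numeric limit stated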); conditions: at 20 µM (top of the series)
# [9] = CellTiter-Glo luminescent readout of SW480 viability loss, NPC library primary (AID 1117343;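 active means compounds that lower viability of the colon cancer cells in the luminescence readout, with no numeric limit stated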); conditions: CellTiter-Glo luminescence; at 20 µM (top of the series)
# [10] = decreased DLD-1 cellular survival, CellTiter-Glo luminescent readout, NPC compound collection, primary HTS (AID 1117346;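 active means compounds that lower survival of DLD-1 colon cancer cells in the luminescence readout, no cutoff given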); conditions: DLD-1 viability, CellTiter-Glo luminescence; at 20 µM (top of the series)
# [11] = sensitizers of A549 cells to miR-34 induction, primary screen, imaging, A549 dox-inducible miR-34, nuclei and caspase counts (AID 1347080;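 active means compounds whose cell count with miR-34 switched on is under 0.7 times the count with it off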); conditions: A549 miR-34 inducible, Hoechst nuclei count, 48 h
# [12] = survival rescue of mitochondrial mutant cells in low glucose, primary screen, MELAS cybrids, Rieske KO mouse fibroblasts, CellTiter-Glo (AID 1508586;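 active means mean z-score across replicates of 1.96 or higher in either the MELAS or the Rieske mutant cell line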;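 further: z relative to plate mean and SD of compound and empty wells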)
# [13] = target: 6-phosphogluconate dehydrogenase, decarboxylating (Homo sapiens) (UniProt P52209); assay: 6PGD enzyme inhibitors, primary screen, biochemical, human, recombinant enzyme, NADPH absorbance (AID 1159550); conditions: recombinant 6PGD, NADPH absorbance 341 nm; at 10 µM; stronger effect = higher value
# Sequence of 6-phosphogluconate dehydrogenase, decarboxylating (Homo sapiens) (P52209 whole entry, looked up): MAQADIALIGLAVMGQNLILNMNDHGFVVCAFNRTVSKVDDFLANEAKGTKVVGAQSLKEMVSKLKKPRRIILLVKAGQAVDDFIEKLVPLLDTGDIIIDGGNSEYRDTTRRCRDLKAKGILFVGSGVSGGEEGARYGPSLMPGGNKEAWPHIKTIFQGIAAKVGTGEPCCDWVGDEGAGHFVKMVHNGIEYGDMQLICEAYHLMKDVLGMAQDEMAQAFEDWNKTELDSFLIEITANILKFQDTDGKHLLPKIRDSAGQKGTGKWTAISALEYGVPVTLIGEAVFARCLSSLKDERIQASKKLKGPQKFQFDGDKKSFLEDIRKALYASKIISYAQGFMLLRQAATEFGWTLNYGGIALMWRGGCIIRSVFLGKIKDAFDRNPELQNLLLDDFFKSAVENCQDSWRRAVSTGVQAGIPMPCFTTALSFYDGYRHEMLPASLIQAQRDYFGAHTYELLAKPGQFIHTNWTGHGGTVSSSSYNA
# [14] = viability rescue of complex I mutant cybrids, primary screen, cell-based, galactose medium, ATP luminescence (AID 1645843;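 active means z-score of at least 1.8 in each of two replicates, scored against plate mean and spread of sample wells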;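 further: positive z means more ATP and so rescue of galactose-driven cybrid death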); conditions: complex I mutant cybrid cells, 72 h, stronger effect = higher value
# [15] = measured here: relative caspase fold change +Dox/-Dox
# [16] = measured here: total cells with miR-34 induction, stronger effect = lower value
# [17] = measured here: total cells without miR-34 induction
# [18] = MELAS cybrid survival, CellTiter-Glo 48 h, stronger effect = higher value
# [19] = Rieske KO mouse fibroblast survival, CellTiter-Glo 72 h
structure (smiles),measurement,setting,value
C[C@@H]1CN(C2CCC(C#N)(c3ccc(F)cc3)CC2)CC[C@]1(C(=O)O)c1ccccc1 (stereo partly drawn),survival,[1],4.42 (inactive)
same,parasite load remaining,[2],126% (inactive)
same,viability,[2],76.2%
same,nuclear beta-catenin stimulation,[3]; at 10 µM,0% (inactive)
same,nuclear beta-catenin stimulation,"[3]; stimulation, at 2 µM",0.4%
same,insulin secretion stimulation,[4],-1.7% (inactive)
same,viability decrease,[5],18.6% (inactive)
same,tube area decrease,[6],9.6% (inactive)
same,GLP1 secretion stimulation,[7],1.1% (inactive)
same,inhibition of viability,[8],15.3% (inactive)
same,viability decrease (inhibition),[9],33.5% (inactive)
same,viability decrease (inhibition),[10],30.7% (inactive)
same,fold change,[11]; stronger effect = lower value,0.976 (inactive)
same,fold change,[11]; [15],0.701
same,cell count,[11]; [16],9400
same,cell count,[11]; [17],9630
same,z-score,[12]; [18],-1.75 (inactive)
same,z-score,[12]; [19],-1.19
Clc1cccc(N2CCNCC2)c1,nuclear beta-catenin stimulation,[3]; at 10 µM,1% (inactive)
same,nuclear beta-catenin stimulation,"[3]; stimulation, at 2 µM",0.1%
same,insulin secretion stimulation,[4],3.9% (inactive)
same,viability decrease,[5],15% (inactive)
same,tube area decrease,[6],3.3% (inactive)
same,GLP1 secretion stimulation,[7],6.5% (inactive)
same,inhibition of viability,[8],10.8% (inactive)
same,viability decrease (inhibition),[9],68.5% (active)
same,viability decrease (inhibition),[10],26.4% (inactive)
CCCCCCCCOC(=O)c1ccccc1C(=O)OCCCCCCCC,nuclear beta-catenin stimulation,[3]; at 10 µM,3.1% (inactive)
same,nuclear beta-catenin stimulation,"[3]; stimulation, at 2 µM",-1.3%
same,insulin secretion stimulation,[4],0.05% (inactive)
same,viability decrease,[5],5.3% (inactive)
same,GLP1 secretion stimulation,[7],-0.4% (inactive)
same,inhibition of viability,[8],32% (inactive)
same,viability decrease (inhibition),[9],-4.6% (inactive)
same,viability decrease (inhibition),[10],3.6% (inactive)
C[C@@H]1OC(O[C@H]2CC[C@]3(C=O)[C@H]4CC[C@]5(C)C(C6=CC(=O)OC6)CC[C@]5(O)[C@@H]4CC[C@]3(O)C2)[C@H](O)[C@H](O)[C@H]1O (stereo partly drawn),inhibition,[13],2.25% (inactive)
COP(N)(=O)SC (stereo not drawn),inhibition,[13],4.36% (inactive)
c1cncc([C@@H]2CCCCN2)c1,inhibition,[13],4.92% (inactive)
C[C@]12CCC3C(CC[C@H]4C[C@@H](Cl)CC[C@]34C)C1CCC2=O (stereo partly drawn),inhibition,[13],-16.8% (inactive)
COCC(C)N(C(=O)CCl)c1c(C)csc1C (stereo not drawn),nuclear beta-catenin stimulation,[3]; at 10 µM,0.5% (inactive)
same,nuclear beta-catenin stimulation,"[3]; stimulation, at 2 µM",2.6%
same,insulin secretion stimulation,[4],0.7% (inactive)
same,GLP1 secretion stimulation,[7],-0.9% (inactive)
CNC(=O)Oc1cccc2c1OC(C)(C)O2,inhibition,[13],-4.88% (inactive)
C[C@]12CCC(=O)C=C1CCc1ccc(O)cc12,inhibition,[13],-3.52% (inactive)
CCN1CC2(COC)C(O)CC(OC)C34C5CC6(O)C(OC)C(O)C(OC(C)=O)(C5C6OC(=O)c5ccccc5)C(C(OC)C23)C14 (stereo not drawn),inhibition,[13],17.1% (inactive)
c1ccc2c(c1)Sc1ccccc1N2CC1CN2CCC1CC2 (stereo not drawn),nuclear beta-catenin stimulation,[3]; at 10 µM,50.9% (active)
same,nuclear beta-catenin stimulation,"[3]; stimulation, at 2 µM",-0.7%
same,insulin secretion stimulation,[4],11.5% (inactive)
same,GLP1 secretion stimulation,[7],26.8% (active)
same,fold change,[11]; stronger effect = lower value,0.854 (inactive)
same,fold change,[11]; [15],0.648
same,cell count,[11]; [16],6390
same,cell count,[11]; [17],7490
same,z-score,[12]; [18],-0.772 (inactive)
same,z-score,[12]; [19],-0.213
same,z-score,[14],-2.58 (inactive)
Fc1cc(Br)ccc1CBr,nuclear beta-catenin stimulation,[3]; at 10 µM,-0.7% (inactive)
same,nuclear beta-catenin stimulation,"[3]; stimulation, at 2 µM",13%
same,viability decrease,[5],3.1% (inactive)
same,tube area decrease,[6],-4.2% (inactive)
same,inhibition of viability,[8],-1.5% (inactive)
same,viability decrease (inhibition),[9],5.9% (inactive)
same,viability decrease (inhibition),[10],9.1% (inactive)
C=C(C)C(=O)/C(=C/C(=O)O)OC,inhibition,[13],12.8% (inactive)
O=C(CC[N+](=O)[O-])OC[C@H]1O[C@@H](O)[C@H](OC(=O)CC[N+](=O)[O-])[C@@H](OC(=O)CC[N+](=O)[O-])[C@@H]1OC(=O)CC[N+](=O)[O-],inhibition,[13],0.279% (inactive)
COC(=O)C(Cl)C(=O)OC,nuclear beta-catenin stimulation,[3]; at 10 µM,0.3% (inactive)
same,nuclear beta-catenin stimulation,"[3]; stimulation, at 2 µM",6.8%
same,viability decrease,[5],51.9% (active)
same,inhibition of viability,[8],37.3% (inactive)
same,viability decrease (inhibition),[9],-7.9% (inactive)
same,viability decrease (inhibition),[10],3.4% (inactive)
CC(=O)O[C@@H]1[C@H]2CC[C@H]3[C@@](C)(O)[C@@H]4C[C@H](O)C(C)(C)[C@@]4(O)[C@H](O)C[C@@]13C[C@@]2(C)O,inhibition,[13],8.37% (inactive)
